In PubChem BioAssay (NCI):
About 79,000 compounds went through this panel and 15% of them were active in at least one assay; those are over-represented in the sample as a whole. The source made the active and inactive calls. Cut-off read from the data, not from the text of the source: active = growth inhibition above about 70%; inactive = the rest.

Test: NCI Yeast Anticancer Drug Screen. Data for the sgs1 mgt1 strain (AID 161);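 note: 0% = growth of cultures given vehicle only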
Conditions: S. cerevisiae sgs1 mgt1 strain, at 50.0 µM, active compounds read high
Summary of the method: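 Mutant yeast exposed to compound; growth scored against vehicle-only wells.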
For `COc1ccc2c(c1O)-c1cc(O)cc3c1C(C2)N(CCCl)CC3` (stereo not drawn), the growth inhibition was 64.6% (inactive). For `N#CCO`, the growth inhibition was -9.1% (inactive). For `[Cl][Rh]([Cl])([Cl])[Cl].[NH-]CC[NH-]`, the growth inhibition was 15.7% (inactive). In the case of `O=[N+]([O-])c1ccc(P(=O)(O)O)cc1`, the growth inhibition is reported as 0.3% (inactive). With `C=C1OC(OC)CC(N=[N+]=[N-])C1O` (stereo not drawn) the growth inhibition was -6.4% (inactive). For `O=C(Nc1ccc(S(=O)(=O)F)cc1)/C(=C\c1ccc([N+](=O)[O-])cc1)c1cccc(Cl)c1`, the growth inhibition was -18.2% (inactive). With `N.N.N.N.N.NC(=O)[O-].[Co+3].[I-]` the growth inhibition was -13.1% (inactive). With `c1ccc(CCN2CCCCC2)nc1` the growth inhibition was -0.15% (inactive). In the case of `O=C(c1ccccc1)c1c(CC(O)c2ccccc2)n(C(=O)c2ccccc2)c2ccccc12` (stereo not drawn), the growth inhibition is reported as -14.3% (inactive). With `C1CN2CCOC2O1` the growth inhibition was -9.1% (inactive). For `Cc1ccc(NC(=O)CCc2ccc(N3C(N)=NC(N)=NC3(C)C)cc2Cl)cc1S(=O)(=O)F`, the growth inhibition was 64.2% (inactive). In the case of `CN(C)[C@@H]1C(=O)C(C(N)=O)=C(O)[C@]2(O)C(=O)C3C(=O)c4c(O)ccc(Cl)c4[C@](C)(O)[C@H]3C[C@@H]12` (stereo partly drawn), the growth inhibition is reported as 22.8% (inactive). For `S=[As](c1ccc(-c2ccccc2)cc1)(c1ccc(-c2ccccc2)cc1)c1ccc(-c2ccccc2)cc1`, the growth inhibition was -39.5% (inactive). For `CC(C)CCON=O`, the growth inhibition was -28.2% (inactive). For `CCOP(=O)(OCC)N1C(C)C1C` (stereo not drawn), the growth inhibition was 17.6% (inactive). For `O=C1CN2CCC1CC2`, the growth inhibition was -3.25% (inactive). For `CCN(CC)C1CCCCC1`, the growth inhibition was -0.9% (inactive). In the case of `O=C(O)CC(=O)O.[NH-]C1CCCCC1[NH-].[Pt+2]` (stereo not drawn), the growth inhibition is reported as 21.4% (inactive). For `CCOP(=O)(NCc1ccccc1)c1ccc(N)cc1` (stereo not drawn), the growth inhibition was 7.65% (inactive). In the case of `COc1cc2c(cc1O)CCN[C@H]2C`, the growth inhibition is reported as -0.95% (inactive). For `C[Se]c1ncnc2c1c(C#N)cn2C1OC(CO)C(O)C1O` (stereo not drawn), the growth inhibition was -3.3% (inactive). With `O=C1NN2CCCN=C2c2cnccc21` the growth inhibition was 11.4% (inactive). For `ClCCN(CCCl)c1ccc(C=Nc2ccccc2)cc1`, the growth inhibition was 59.6% (inactive). In the case of `CCOC(=N)CC(O)C(Cl)(Cl)Cl` (stereo not drawn), the growth inhibition is reported as -10.1% (inactive). In the case of `[C-]#[O+].[C-]#[O+].[C-]#[O+].[C-]#[O+].[C-]#[O+].[CH3][Sn]([Cl])[c]1ccccc1.[Mn]`, the growth inhibition is reported as 89.7% (active). In the case of `NC(=O)c1cc([N+](=O)[O-])c(N(CCCl)CCCl)c([N+](=O)[O-])c1`, the growth inhibition is reported as 5.05% (inactive). With `CCC1(CCC(C)C)C(=O)NC(=O)N(c2ccccc2)C1=O` (stereo not drawn) the growth inhibition was -4.5% (inactive). For `CCOC(=O)c1ccccc1C(=O)OCC`, the growth inhibition was -9.6% (inactive). With `O=C1Cc2ccccc2C(=O)N1CCN1CCOCC1` the growth inhibition was -3.95% (inactive). In the case of `CN(C)c1ccccc1`, the growth inhibition is reported as 5.35% (inactive). For `Oc1ccccc1C=NCCN=Cc1ccccc1O`, the growth inhibition was -1.1% (inactive). For `Cc1ncc(CNC(=O)N(CCCl)N=O)c(N)n1`, the growth inhibition was 6.3% (inactive). In the case of `CN1C(=O)N(C)C(O)C(Cl)(Cl)C1=O` (stereo not drawn), the growth inhibition is reported as 13.6% (inactive). For `Cc1cc(C)c(CCl)cc1CCl`, the growth inhibition was 26.4% (inactive). In the case of `CCNC(=O)N1CC2CCC(C1)N2C`, the growth inhibition is reported as 6.45% (inactive). For `CC1CN1C1c2ccccc2CC1O` (stereo not drawn), the growth inhibition was -11.8% (inactive). In the case of `O=[N+]([O-])c1c(Cl)cc(Cl)c([N+](=O)[O-])c1Cl`, the growth inhibition is reported as 17.1% (inactive). In the case of `CC(C)OP(=S)(Oc1ccc(Cl)cc1Cl)OC(C)C`, the growth inhibition is reported as 31.9% (inactive). In the case of `O=C(COc1ccc(Cl)c(Cl)c1)Nc1ccc[n+](Cc2ccc(S(=O)(=O)F)c(Cl)c2)c1`, the growth inhibition is reported as 98.3% (active).

Test: NCI Yeast Anticancer Drug Screen. Data for the cln2 rad14 strain (AID 165);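 note: 0% = growth equal to vehicle treated cultures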
Conditions: S. cerevisiae cln2 rad14 strain, at 50.0 µM, active compounds read high
Summary of the method: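 Each compound was tested on cln2 rad14 yeast. Inhibition of growth was calculated against vehicle-exposed controls.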
With `COc1ccc2c(c1O)-c1cc(O)cc3c1C(C2)N(CCCl)CC3` (stereo not drawn) the growth inhibition was 15.8% (inactive). For `N#CCO`, the growth inhibition was -5.4% (inactive). For `[Cl][Rh]([Cl])([Cl])[Cl].[NH-]CC[NH-]`, the growth inhibition was -17.4% (inactive). For `O=[N+]([O-])c1ccc(P(=O)(O)O)cc1`, the growth inhibition was -22.4% (inactive). In the case of `C=C1OC(OC)CC(N=[N+]=[N-])C1O` (stereo not drawn), the growth inhibition is reported as -5.3% (inactive). In the case of `O=C(Nc1ccc(S(=O)(=O)F)cc1)/C(=C\c1ccc([N+](=O)[O-])cc1)c1cccc(Cl)c1`, the growth inhibition is reported as 31.4% (inactive). For `N.N.N.N.N.NC(=O)[O-].[Co+3].[I-]`, the growth inhibition was 25.7% (inactive). With `c1ccc(CCN2CCCCC2)nc1` the growth inhibition was -1.1% (inactive). In the case of `O=C(c1ccccc1)c1c(CC(O)c2ccccc2)n(C(=O)c2ccccc2)c2ccccc12` (stereo not drawn), the growth inhibition is reported as -67.2% (inactive). With `C1CN2CCOC2O1` the growth inhibition was 4.65% (inactive). In the case of `Cc1ccc(NC(=O)CCc2ccc(N3C(N)=NC(N)=NC3(C)C)cc2Cl)cc1S(=O)(=O)F`, the growth inhibition is reported as -5.25% (inactive). For `CN(C)[C@@H]1C(=O)C(C(N)=O)=C(O)[C@]2(O)C(=O)C3C(=O)c4c(O)ccc(Cl)c4[C@](C)(O)[C@H]3C[C@@H]12` (stereo partly drawn), the growth inhibition was -2.35% (inactive). For `S=[As](c1ccc(-c2ccccc2)cc1)(c1ccc(-c2ccccc2)cc1)c1ccc(-c2ccccc2)cc1`, the growth inhibition was -19.6% (inactive). For `CC(C)CCON=O`, the growth inhibition was -9.05% (inactive). With `CCOP(=O)(OCC)N1C(C)C1C` (stereo not drawn) the growth inhibition was -8.3% (inactive). With `O=C1CN2CCC1CC2` the growth inhibition was 12.6% (inactive). For `CCN(CC)C1CCCCC1`, the growth inhibition was -35.7% (inactive). For `O=C(O)CC(=O)O.[NH-]C1CCCCC1[NH-].[Pt+2]` (stereo not drawn), the growth inhibition was 30.4% (inactive). With `CCOP(=O)(NCc1ccccc1)c1ccc(N)cc1` (stereo not drawn) the growth inhibition was 1.95% (inactive). With `COc1cc2c(cc1O)CCN[C@H]2C` the growth inhibition was -4.1% (inactive). With `C[Se]c1ncnc2c1c(C#N)cn2C1OC(CO)C(O)C1O` (stereo not drawn) the growth inhibition was -13.5% (inactive). In the case of `O=C1NN2CCCN=C2c2cnccc21`, the growth inhibition is reported as -34.6% (inactive). For `ClCCN(CCCl)c1ccc(C=Nc2ccccc2)cc1`, the growth inhibition was 12.2% (inactive). With `CCOC(=N)CC(O)C(Cl)(Cl)Cl` (stereo not drawn) the growth inhibition was -47.2% (inactive). In the case of `[C-]#[O+].[C-]#[O+].[C-]#[O+].[C-]#[O+].[C-]#[O+].[CH3][Sn]([Cl])[c]1ccccc1.[Mn]`, the growth inhibition is reported as 88.6% (active). With `NC(=O)c1cc([N+](=O)[O-])c(N(CCCl)CCCl)c([N+](=O)[O-])c1` the growth inhibition was 17.9% (inactive). With `CCC1(CCC(C)C)C(=O)NC(=O)N(c2ccccc2)C1=O` (stereo not drawn) the growth inhibition was 7.2% (inactive). In the case of `CCOC(=O)c1ccccc1C(=O)OCC`, the growth inhibition is reported as 6.1% (inactive). With `O=C1Cc2ccccc2C(=O)N1CCN1CCOCC1` the growth inhibition was 1.55% (inactive). For `CN(C)c1ccccc1`, the growth inhibition was -7.4% (inactive). In the case of `Oc1ccccc1C=NCCN=Cc1ccccc1O`, the growth inhibition is reported as -41.2% (inactive). With `Cc1ncc(CNC(=O)N(CCCl)N=O)c(N)n1` the growth inhibition was -10.2% (inactive). For `CN1C(=O)N(C)C(O)C(Cl)(Cl)C1=O` (stereo not drawn), the growth inhibition was 30.6% (inactive). For `Cc1cc(C)c(CCl)cc1CCl`, the growth inhibition was -7% (inactive). For `CCNC(=O)N1CC2CCC(C1)N2C`, the growth inhibition was -39.1% (inactive). With `CC1CN1C1c2ccccc2CC1O` (stereo not drawn) the growth inhibition was -15.4% (inactive). With `O=[N+]([O-])c1c(Cl)cc(Cl)c([N+](=O)[O-])c1Cl` the growth inhibition was 3.9% (inactive). For `CC(C)OP(=S)(Oc1ccc(Cl)cc1Cl)OC(C)C`, the growth inhibition was 8.8% (inactive). For `O=C(COc1ccc(Cl)c(Cl)c1)Nc1ccc[n+](Cc2ccc(S(=O)(=O)F)c(Cl)c2)c1`, the growth inhibition was 95.8% (active).
